Reference: PubChem BioAssay
Active and inactive are the calls of the source. Unless noted, no rule for the calls is given here.

Assays:
[1] = compound effects on lung adenocarcinoma cell viability – A549, calcein-AM fluorescence, 48 h, basal, profiling panel (AID 1162); settings: higher = more signal; also: test concentration not given here
[2] = compound effects on differentiated 3T3-L1 adipocyte viability – cell-based, 3T3-L1 adipocytes, calcein-AM fluorescence, 48 h, basal, profiling panel (AID 1163); settings: 3T3-L1 adipocytes viability, higher = more signal; also: test concentration not given here
[3] = compound effects on hepatocellular carcinoma cell viability – HepG2, calcein-AM fluorescence, 48 h, basal, profiling panel (AID 1164); settings: higher = more signal; also: test concentration not given here
[4] = compound effects on multiple myeloma cell viability – MM1S, calcein-AM fluorescence, 48 h, basal, profiling panel (AID 1165); settings: higher = more signal;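 also: viability of MM1S multiple myeloma cells under basal unstimulated conditions; test concentration not given here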
[5] = calcein-AM signal in unstimulated myeloma cells – cell-based, calcein-AM fluorescence, 48 h, PK04 Diversity Set, profiling panel (AID 1166); settings: RPMI8226 myeloma viability, higher = more signal;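 also: cells grown under basal conditions without added stimulus; test concentration not given here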
[6] = JC-1 mitochondrial signal, unstimulated HepG2 cells – cell-based, JC-1 fluorescence, 24 h, 100 nL compound, profiling panel (AID 1167); settings: HepG2 mitochondrial potential, higher = more signal; also: test concentration not given here
[7] = JC-1 mitochondrial signal, unstimulated adipocytes – cell-based, JC-1 fluorescence, 3T3-L1 adipocytes, 24 h, 100 nL compound, profiling panel (AID 1168); settings: JC-1 mitochondrial fluorescence, higher = more signal, called active from +8 up or from −8 down; also: test concentration not given here
[8] = JC-1 mitochondrial signal, unstimulated myeloma cells – cell-based, JC-1 fluorescence, RPMI8226, 24 h, 100 nL compound, profiling panel (AID 1169); settings: JC-1 mitochondrial potential fluorescence, higher = more signal; also: test concentration not given here
[9] = JC-1 mitochondrial signal, unstimulated MM1S myeloma – cell-based, JC-1 fluorescence, 24 h, 100 nL compound, profiling panel (AID 1170); settings: MM1S mitochondrial potential, higher = more signal; also: test concentration not given here
[10] = resazurin metabolic signal in A549 cells – cell-based, resazurin fluorescence, 24 h, PK04 Diversity Set, profiling panel (AID 1171); settings: A549 viability, higher = more signal, called active from +8 up or from −8 down; also: test concentration not given here
[11] = resazurin metabolic signal in HepG2 cells – cell-based, resazurin fluorescence, 24 h, PK04 Diversity Set, profiling panel (AID 1172); settings: HepG2 viability, higher = more signal; also: test concentration not given here
[12] = budding yeast growth changes without added modifier – OD600, strain BY4716, 24 h, basal condition, primary screen (AID 1173); settings: S. cerevisiae BY4716 growth, OD600, 24 h; higher = more signal, called active from +8 up or from −8 down
[13] = viability profiling in MM1S myeloma cells – cell-based, resazurin fluorescence, basal, 24 h, PK04 Diversity Set, profiling panel (AID 1174); settings: higher = more signal, called active from +8 up or from −8 down; also: test concentration not given here
[14] = target: Dihydroorotate dehydrogenase (quinone), mitochondrial (Plasmodium falciparum (isolate 3D7)) (UniProt Q08210); experiment: inhibition of P. falciparum DHODH – biochemical, C-terminal His tag, absorbance 600 nm, primary screen (AID 1175); settings: PfDHODH enzyme, DCIP absorbance 600 nm; higher = more signal, called active from +8 up or from −8 down;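 also: recombinant parasite enzyme with a five histidine tag at its C terminus; test concentration not given here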
[15] = inhibition of PAO1 biofilm formation – strain PAO1, LB-PBS medium, absorbance 600 nm, primary screen (AID 1176); also: test concentration not given here; settings: P. aeruginosa PAO1 growth/biofilm, A600, 12 h; higher = more signal
[16] = growth modulation of vineyard yeast isolate – strain RM11-1a, OD600, basal, 24 h, primary screen (AID 1177);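 also: cultures grown under basal conditions with no added stressor; test concentration not given here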; settings: S. cerevisiae RM11-1a growth, OD600, 24 h; higher = more signal, called active from +8 up or from −8 down
[17] = growth of efflux-deficient E. coli DRC39 – strain DRC39, OD650, 24 h, E. coli filamentation inducers, primary screen (AID 1178);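 also: growth measured as culture turbidity by optical density at 650 nm; test concentration not given here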; settings: E. coli DRC39 acrAB, higher = more signal, called active from +8 up or from −8 down
[18] = growth of efflux-deficient E. coli DRC39 – strain DRC39, OD650, 48 h, E. coli filamentation inducers, primary screen (AID 1179);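 also: screen aims at cell division blockers that make cells filament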; settings: E. coli DRC39 delta-acrAB growth, higher = more signal, called active from +8 up or from −8 down
[19] = viability profiling in RPMI8226 myeloma cells – cell-based, resazurin fluorescence, basal, 24 h, PK04 Diversity Set, profiling panel (AID 1180); settings: higher = more signal;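 also: RPMI8826 multiple myeloma cell line at 5000 cells per well; test concentration not given here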
[20] = target: E3 ubiquitin-protein ligase XIAP (Homo sapiens) (UniProt P98170); experiment: small molecules binding XIAP protein – biophysical, small-molecule microarray, fluorescence 635 nm, primary screen (AID 1181); settings: higher = more signal;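 also: score merges 667 nm emission and signal to noise over triplicate slides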
Chain of E3 ubiquitin-protein ligase XIAP (Homo sapiens) (P98170 whole entry, looked up): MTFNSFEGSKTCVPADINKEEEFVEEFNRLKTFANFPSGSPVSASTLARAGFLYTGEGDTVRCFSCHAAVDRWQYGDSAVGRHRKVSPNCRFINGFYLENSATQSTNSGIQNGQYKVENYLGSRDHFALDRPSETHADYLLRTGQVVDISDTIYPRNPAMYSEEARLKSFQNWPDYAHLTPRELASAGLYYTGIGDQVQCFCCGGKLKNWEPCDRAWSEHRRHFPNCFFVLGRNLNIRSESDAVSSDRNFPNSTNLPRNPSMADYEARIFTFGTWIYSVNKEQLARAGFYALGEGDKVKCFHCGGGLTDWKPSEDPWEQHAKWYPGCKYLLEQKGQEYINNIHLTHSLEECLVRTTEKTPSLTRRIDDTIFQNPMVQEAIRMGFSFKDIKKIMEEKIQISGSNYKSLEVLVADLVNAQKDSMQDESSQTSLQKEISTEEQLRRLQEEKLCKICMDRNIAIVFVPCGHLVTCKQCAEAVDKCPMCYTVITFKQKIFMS

Chain of Dihydroorotate dehydrogenase (quinone), mitochondrial (Plasmodium falciparum (isolate 3D7)) (Q08210 whole entry, looked up): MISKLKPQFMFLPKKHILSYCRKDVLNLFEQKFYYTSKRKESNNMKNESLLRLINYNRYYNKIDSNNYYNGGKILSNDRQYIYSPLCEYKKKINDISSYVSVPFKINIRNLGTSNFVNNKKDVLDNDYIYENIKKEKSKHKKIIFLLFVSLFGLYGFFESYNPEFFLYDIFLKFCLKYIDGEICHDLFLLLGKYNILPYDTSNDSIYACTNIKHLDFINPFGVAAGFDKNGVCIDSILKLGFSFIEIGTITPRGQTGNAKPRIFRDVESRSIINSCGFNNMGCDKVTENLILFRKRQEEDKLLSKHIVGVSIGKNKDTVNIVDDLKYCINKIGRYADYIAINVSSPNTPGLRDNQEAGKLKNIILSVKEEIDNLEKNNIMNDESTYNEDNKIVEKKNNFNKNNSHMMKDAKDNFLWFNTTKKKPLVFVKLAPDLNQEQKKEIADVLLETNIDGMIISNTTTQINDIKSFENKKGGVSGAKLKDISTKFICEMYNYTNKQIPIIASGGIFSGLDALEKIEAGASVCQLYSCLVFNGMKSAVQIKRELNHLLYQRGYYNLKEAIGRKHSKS

## C=C(COC)C(=O)CC[C@H](OC(=O)c1cccnc1)c1ccc(OCCO)cc1
[1]
  z-score: 0.369
[2]
  z-score: 0.0993
[3]
  z-score: 0.143
[4]
  z-score: -1.93
[5]
  z-score: -0.418
[6]
  z-score: -1.02
[7]
  z-score: -0.351 (inactive)
[8]
  z-score: 0.878
[9]
  z-score: -0.0164
[10]
  z-score: -0.552 (inactive)
[11]
  z-score: -0.974
[12]
  z-score: -3.4 (inactive)
[13]
  z-score: -0.443 (inactive)
[14]
  composite z-score: -2.45 (inactive)
[15]
  z-score: -0.0342 (inactive)
[16]
  z-score: 1.29 (inactive)
[17]
  z-score: -0.768 (inactive)
[18]
  z-score: -0.8 (inactive)
[19]
  z-score: -0.776
[20]
  composite z-score: -0.0013

## C=CCNC(=O)[C@H]1[C@@H]2C(=O)O[C@@H](c3ccccc3)[C@@H](c3ccccc3)N2[C@@H](c2ccc(OCCO)cc2)[C@]12C(=O)Nc1ccccc12
[1]
  z-score: 0.375
[2]
  z-score: 1.35
[3]
  z-score: -0.503
[4]
  z-score: 0.287
[5]
  z-score: -0.62
[6]
  z-score: -1.21
[7]
  z-score: -0.00331 (inactive)
[8]
  z-score: -0.522
[9]
  z-score: -0.377
[10]
  z-score: 1.02 (inactive)
[11]
  z-score: 0.429
[12]
  z-score: 0.997 (inactive)
[13]
  z-score: 1.13 (inactive)
[14]
  composite z-score: -0.26 (inactive)
[15]
  z-score: -0.172 (inactive)
[16]
  z-score: 1.69 (inactive)
[17]
  z-score: 0.237 (inactive)
[18]
  z-score: -0.564 (inactive)
[19]
  z-score: 0.608
[20]
  composite z-score: 0.347

## COC(=O)c1cccc([C@H]2OC(=CC(=O)OC(C)C)C[C@@H](c3cccc(C(=O)OC)c3)O2)c1
[1]
  z-score: -0.921
[2]
  z-score: 0.229
[3]
  z-score: -0.248
[4]
  z-score: -3.15
[5]
  z-score: -1.64
[6]
  z-score: -0.571
[7]
  z-score: -1.52 (inactive)
[8]
  z-score: -1.08
[9]
  z-score: -2.76
[10]
  z-score: -0.0417 (inactive)
[11]
  z-score: -0.674
[12]
  z-score: -2.43 (inactive)
[13]
  z-score: -0.799 (inactive)
[14]
  composite z-score: -0.351 (inactive)
[15]
  z-score: 0.188 (inactive)
[16]
  z-score: -0.258 (inactive)
[17]
  z-score: -0.435 (inactive)
[18]
  z-score: -0.0196 (inactive)
[19]
  z-score: 0.0732
[20]
  composite z-score: 0.378

## CC(C)(C)OC(=O)CC[C@@]1(C(=O)NCCN2CCOCC2)N=C(c2ccc(OCCCO)cc2)O[C@@H]1c1ccccc1CN=[N+]=[N-]
[1]
  z-score: -0.34
[2]
  z-score: -0.502
[3]
  z-score: 0.463
[4]
  z-score: -0.0725
[5]
  z-score: -0.749
[6]
  z-score: 0.777
[7]
  z-score: -0.916 (inactive)
[8]
  z-score: -0.29
[9]
  z-score: -0.586
[10]
  z-score: 0.973 (inactive)
[11]
  z-score: 0.535
[12]
  z-score: -0.51 (inactive)
[13]
  z-score: -0.743 (inactive)
[14]
  composite z-score: -0.918 (inactive)
[15]
  z-score: -0.0988 (inactive)
[16]
  z-score: -0.922 (inactive)
[17]
  z-score: -0.407 (inactive)
[18]
  z-score: -0.721 (inactive)
[19]
  z-score: -0.28
[20]
  composite z-score: -0.0559

## COc1ccc([Si](C)(C)[C@@H]2[C@@H](CC(=O)N3Cc4ccccc4C[C@H]3CO)O[C@]3(C(=O)N(Cc4ccc(N5CCOC5=O)cc4)c4ccccc43)[C@H]2C)cc1
[1]
  z-score: 0.369
[2]
  z-score: 0.704
[3]
  z-score: 0.115
[4]
  z-score: -1.07
[5]
  z-score: -0.876
[6]
  z-score: 0.966
[7]
  z-score: 1 (inactive)
[8]
  z-score: -1.11
[9]
  z-score: 0.359
[10]
  z-score: -0.674 (inactive)
[11]
  z-score: -0.231
[12]
  z-score: -0.678 (inactive)
[13]
  z-score: -1.49 (inactive)
[14]
  composite z-score: -0.836 (inactive)
[15]
  z-score: 1.18 (inactive)
[16]
  z-score: 0.455 (inactive)
[17]
  z-score: 0.868 (inactive)
[18]
  z-score: 0.465 (inactive)
[19]
  z-score: -0.504
[20]
  composite z-score: 0.0049

## CCCCC(O)C1C=CC2C(=O)N(c3ccccc3)C(=O)C2N1Nc1ccc(C#N)cc1 (stereo not given)
[1]
  z-score: 0.233
[2]
  z-score: 0.15
[3]
  z-score: 1.2
[4]
  z-score: 0.105
[5]
  z-score: 0.0528
[6]
  z-score: -0.622
[7]
  z-score: -1.19 (inactive)
[8]
  z-score: -0.0799
[9]
  z-score: -0.0525
[10]
  z-score: -0.151 (inactive)
[11]
  z-score: -0.438
[12]
  z-score: -1.03 (inactive)
[13]
  z-score: 0.0125 (inactive)
[14]
  composite z-score: 0.318 (inactive)
[15]
  z-score: 0.999 (inactive)
[16]
  z-score: 0.63 (inactive)
[17]
  z-score: 0.172 (inactive)
[18]
  z-score: -0.465 (inactive)
[19]
  z-score: 0.628
[20]
  composite z-score: 0.169

## CCCCCC1=C2CNC(CC(C)C)(C(=O)OC)C=C2C(C)C1=O (stereo not given)
[1]
  z-score: -0.659
[2]
  z-score: -0.707
[3]
  z-score: 0.468
[4]
  z-score: -0.227
[5]
  z-score: -1.12
[6]
  z-score: 0.745
[7]
  z-score: -1.21 (inactive)
[8]
  z-score: -0.324
[9]
  z-score: -1.53
[10]
  z-score: -0.683 (inactive)
[11]
  z-score: -0.97
[12]
  z-score: 0.153 (inactive)
[13]
  z-score: -1.2 (inactive)
[14]
  composite z-score: -1.09 (inactive)
[15]
  z-score: 0.383 (inactive)
[16]
  z-score: 0.915 (inactive)
[17]
  z-score: 0.0841 (inactive)
[18]
  z-score: 0.501 (inactive)
[19]
  z-score: -0.927
[20]
  composite z-score: 0.0907

## CC=CC(O)C1C=CC2C(=O)NC(=O)C2N1Nc1ccc(Cl)cc1Cl (stereo not given)
[1]
  z-score: -1.54
[2]
  z-score: -0.883
[3]
  z-score: -1.14
[4]
  z-score: -0.866
[5]
  z-score: -0.624
[6]
  z-score: -2.04
[7]
  z-score: -1.04 (inactive)
[8]
  z-score: 0.501
[9]
  z-score: -0.446
[10]
  z-score: -0.458 (inactive)
[11]
  z-score: -1.2
[12]
  z-score: -11.4 (active)
[13]
  z-score: -1.53 (inactive)
[14]
  composite z-score: 0.733 (inactive)
[15]
  z-score: 0.723 (inactive)
[16]
  z-score: 1.52 (inactive)
[17]
  z-score: -0.427 (inactive)
[18]
  z-score: -0.356 (inactive)
[19]
  z-score: -1.68
[20]
  composite z-score: -0.113

## [N-]=[N+]=Nc1ccccc1[C@H]1OC(c2ccc(OCCCO)cc2)=N[C@@]1(Cc1ccccc1)C(=O)NCC(O)CO (stereo not given in full)
[1]
  z-score: -0.761
[2]
  z-score: 0.405
[3]
  z-score: -0.629
[4]
  z-score: -1.5
[5]
  z-score: -2.2
[6]
  z-score: 0.854
[7]
  z-score: 0.291 (inactive)
[8]
  z-score: -0.925
[9]
  z-score: -1
[10]
  z-score: -0.949 (inactive)
[11]
  z-score: 1.21
[12]
  z-score: -1.65 (inactive)
[13]
  z-score: -1.21 (inactive)
[14]
  composite z-score: -0.0513 (inactive)
[15]
  z-score: -1.08 (inactive)
[16]
  z-score: 0.972 (inactive)
[17]
  z-score: 0.413 (inactive)
[18]
  z-score: 0.318 (inactive)
[19]
  z-score: -1.28
[20]
  composite z-score: 0.0487
